The campaign covered roughly 370,000 compounds. About 2,300 (0.62%) were called active.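 How the source made its calls: active means lowest replicate activation of at least 40%, so every replicate reaches that level; inactive means the rest.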 The full list was thinned out, with actives kept by preference.
Assay: primary screen for activators of insulin secretion dependent on glucose, INS-1E cells, GLuc reporter luminescence (AID 743287);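 further: 0% = median of neutral control wells and 100% = median of IBMX positive control wells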
Details: INS-1E GLuc reporter insulin secretion, 2-3 h, at 16.6 µM, active compounds read high

| Compound | activation |
| --- | --- |
| O=C(O)CCCN1C(=O)C2C3c4ccccc4C(c4ccccc43)[C@@H]2C1=O (stereo partly drawn) | 45.1% (active) |
| O=c1c2ccccc2ncn1CCc1ccncc1 | 2.05% (inactive) |
| Cn1c(=O)oc2cc(S(=O)(=O)N3CCC(C(=O)Nc4ccc(OC(F)(F)F)cc4)CC3)ccc21 | 48.6% (active) |
| NC(=O)COc1ccccc1C(=O)NC12CC3CC(CC(C3)C1)C2 | 17.8% (inactive) |
| CC(C)NC(=O)N(C)C[C@H]1Oc2ccc(N(C)C)cc2CC(=O)N(C)C[C@@H]1C | 0.073% (inactive) |
| NC(Cc1ccccc1)c1csc(Nc2cc(Oc3ccccc3)ncn2)n1 (stereo not drawn) | -24.7% (inactive) |
| COc1ccc(CN2CC[C@H]3C=CC[C@@H](C(=O)N4CCOCC4)[C@H]3C2=O)cc1OC | 9.86% (inactive) |
| COC(=O)CSc1nc2ccccc2c(=O)n1Cc1ccccc1 | 50% (active) |
| O=C1NCCOCc2cn(nn2)CC[C@@H]1Cc1ccccc1 | 9.64% (inactive) |
| CCC(=O)Nc1ccc2c(c1)C(=O)N(C)C[C@@H](OC)[C@H](C)CN(Cc1cccnc1)[C@@H](C)CO2 | -1.44% (inactive) |
| CN1C(=O)c2cc(NS(C)(=O)=O)ccc2OC[C@H]2O[C@H](CC(=O)NCc3ccccc3)CC[C@H]21 | 4.81% (inactive) |
| Nc1nc2c(Br)ccc(Br)c2cc1C(=O)NCCc1ccccc1 | 41.1% (active) |
| CNC[C@@H]1Oc2cc(-c3ccccc3OC)ccc2S(=O)(=O)N([C@H](C)CO)C[C@H]1C | 5.62% (inactive) |
| Cc1ccc(S(=O)(=O)CCC(=O)OCc2ccccc2)cc1 | -1.88% (inactive) |
| Cc1noc(C)c1NC(=O)N(C)C[C@@H]1Oc2c(NC(=O)CCCCCC(=O)Nc3ccccc3N)cccc2C(=O)N([C@H](C)CO)C[C@@H]1C | -5.82% (inactive) |
| C/C=C/c1ccc(OCCOc2ccc(C=O)cc2OC)c(OC)c1 | 10.7% (inactive) |
| O=C(C1CCCC1)N1CC2(C1)[C@H](c1ccccc1)[C@H](CO)N2CCC(F)(F)F | -20.6% (inactive) |
| COc1ccc(CCNC(=O)CS(=O)(=O)Cc2nc(-c3ccc(C)cc3)oc2C)cc1OC | -11.8% (inactive) |
| O=C(CN1CCSCC1)N/N=C/c1ccc(F)cc1 | -0.738% (inactive) |
| COc1ccc2c3c(n(C)c2c1)[C@@H](CO)NCC31CN(S(=O)(=O)c2cccc(C)c2)C1 | 14.9% (inactive) |
| COc1ccc(S(=O)(=O)N(C)C)cc1NC(=O)COC(=O)c1n[nH]c2ccccc12 | -5.72% (inactive) |
| CCCC(=O)Nc1ccc2c(c1)C(=O)N(C)[C@@H]1CC[C@H](CC(=O)NCCOC)O[C@H]1CO2 | -1.04% (inactive) |
| COc1ccc2c3c(n(C)c2c1)[C@H](CO)N(C(=O)NC(C)C)CC31CN(CC2CCCCC2)C1 | -8.45% (inactive) |
| COCCNc1nc(N)c([N+](=O)[O-])c(N2CCCCCC2)n1 | 52.3% (active) |
| C=CCN=C1NC(c2cccc(C(F)(F)F)c2)C(C(=O)OC)=C(C)N1C (stereo not drawn) | -3.97% (inactive) |
| O=C(NNC(=O)c1cccc(S(=O)(=O)Nc2ccc(Cl)cc2)c1)c1ccc(=O)[nH]c1 | 0.241% (inactive) |

| Compound | activation |
| --- | --- |
| COc1ccc(-c2nn3c(-c4ccccc4)nnc3s2)cc1OC | 140% (active) |
| COc1ccc(CC(N)c2csc(NC(=O)Nc3ccc(C(C)C)cc3)n2)cc1 (stereo not drawn) | 193% (active) |
| COCC(=O)Nc1ccc2c(c1)OC[C@@H](C)N(Cc1ccccc1C(=O)O)C[C@@H](C)[C@H](OC)CN(C)C2=O | 4.87% (inactive) |
| COc1cccc(-n2nc(C(=O)N3CCN(Cc4ccccc4)CC3)c3ccccc3c2=O)c1 | -2.64% (inactive) |
| CC(Sc1nc2cc(Cl)ccc2s1)C(=O)Nc1ccc2c(c1)OCO2 (stereo not drawn) | -18.8% (inactive) |
| OC(c1ccc(Cl)cc1)C(CN1CCOCC1)c1ccccc1 (stereo not drawn) | 225% (active) |
| COc1ccc2c3c(n(C)c2c1)[C@H](CO)N(Cc1ccccc1)CC31CCN(C)CC1 | 15.2% (inactive) |
| CC1CN(C(=S)Nc2ccc(Br)cc2Cl)CC(C)O1 (stereo not drawn) | -10.5% (inactive) |
| CCOC(=O)c1cc(-c2ccc(Cl)s2)nc2c1c(C)nn2C | 60% (active) |
| CC(=O)N(C)C[C@@H]1Oc2ccc(N)cc2CC(=O)N(C)C[C@H]1C | -4.42% (inactive) |
| CC(C)CC#Cc1ccc([C@H]2[C@H]3CN(C(=O)c4cnccn4)CC(=O)N3[C@H]2CO)cc1 | 54.1% (active) |
| CC(=O)Nc1ccc(NC(=O)C2CCCN2S(=O)(=O)c2cccc(C(F)(F)F)c2)cc1 (stereo not drawn) | -4.8% (inactive) |
| C[C@@H]1CN([C@H](C)CO)S(=O)(=O)c2ccc(-c3ccccc3)cc2O[C@@H]1CN(C)CC1CC1 | 10.8% (inactive) |
| Cc1ccc(F)c(NC(=O)CCOc2ccccc2C)c1 | -15% (inactive) |
| CCCN(C)C[C@@H]1OCCCC[C@H](C)Oc2ccc(NS(=O)(=O)c3ccc(C)cc3)cc2C(=O)N([C@H](C)CO)C[C@@H]1C | 7.05% (inactive) |
| CN(C)C(=O)N1CCN(C(=O)[C@@H](Cc2ccccc2)NC(=O)[C@H]2O[C@@H](n3ccc(N)nc3=O)[C@H](O)[C@@H]2O)CC1 | 13.5% (inactive) |
| C[C@@H]1CN([C@H](C)CO)C(=O)c2cccc(NS(=O)(=O)c3cn(C)cn3)c2O[C@H]1CN(C)S(=O)(=O)c1ccc(Cl)cc1 | 12% (inactive) |
| COc1ccc(C(=O)OCC(=O)Nc2cc(C)on2)cc1F | 12.4% (inactive) |
| CCCC#Cc1ccc([C@H]2[C@H]3CN(C(=O)Nc4cccc(F)c4)CC(=O)N3[C@H]2CO)cc1 | -20.8% (inactive) |
| O=C(Nc1ccc2c(c1)OCO2)c1sc2cc(Cl)ccc2c1Cl | 69.2% (active) |
| O=C(O)CCCCCCCCCC[n+]1ccccc1 | 91.6% (active) |
| COCCCNC(=O)CCc1nc2cccnc2n1Cc1ccc(OC)cc1 | 10.4% (inactive) |
| O=C(COC(=O)Cn1cnc2ccccc21)Nc1cccc2c1C(=O)c1ccccc1C2=O | 4.13% (inactive) |
| COc1cccc(S(=O)(=O)N2CCC3(CC2)CN[C@H](CO)c2c3c3ccc(OC)cc3n2C)c1 | -2.73% (inactive) |
| C[C@H](CO)N1C[C@H](C)[C@@H](CN(C)C(=O)Nc2ccnc(N3CCOCC3)c2)OCc2ccccc2-c2c(n(C)c3ccccc23)C1=O | -17.9% (inactive) |
| C=CCSc1nc(N)cc(=O)[nH]1 | 18% (inactive) |

| Compound | activation |
| --- | --- |
| CNC[C@H]1Oc2ccccc2CC(=O)N(C)C[C@H]1C | 13.7% (inactive) |
| NCCCNC(=S)NCCCN(Cc1ccc(Cl)cc1)c1ccc(Br)cn1 | 57.1% (active) |
| CN1C(=O)c2cc(NC(=O)Cc3ccccc3)ccc2OC[C@H]2O[C@H](CC(=O)NCc3ccc(Cl)cc3)CC[C@H]21 | -7.02% (inactive) |
| COc1ccc(CN(C)C(=O)Cc2ccsc2)c(OC)c1OC | -7.45% (inactive) |
| CN(C)CC(=O)N[C@@H]1CC[C@H](CCn2cc(C3CCCC3)nn2)O[C@H]1CO | -11.3% (inactive) |
| NC(=O)c1oc2ccccc2c1NC(=O)Cc1ccccc1 | 9.27% (inactive) |
| CCCc1nc(-c2cc3cc(C)ccc3[nH]c2=O)no1 | 43.8% (active) |
| C[C@H](NC(=O)[C@@H]1[C@@H](CO)[C@@H]2Cn3c(ccc(-c4cccc(F)c4)c3=O)[C@@H]2N1C)c1ccccc1 | -1.52% (inactive) |
| CCS(=O)(=O)Nc1ccc2c(c1)C(=O)N(C)[C@H]1CC[C@@H](CC(=O)N3CCCCC3)O[C@H]1CO2 | -5.88% (inactive) |
| CC(=O)N1CCc2c(sc(NC(=O)CCS(=O)(=O)c3ccc(C)cc3)c2C(N)=O)C1 | 4.75% (inactive) |
| C=CCOc1ccc(/C=N/NC(=O)C(C)Sc2ccccn2)cc1OCC (stereo not drawn) | 26.6% (inactive) |
| CCC(=O)N1CCC2(CC1)CN(Cc1cccc(OC)c1)[C@@H](CO)c1[nH]c3cc(OC)ccc3c12 | 5.34% (inactive) |
| CCOC(=O)c1sc2nc(C)[nH]c(=O)c2c1C | 49.9% (active) |
| CN1c2ccc(-c3cccc(F)c3)cc2[C@H]2[C@H](CCN2C(=O)C2CCCC2)[C@@H]1CO | -41.3% (inactive) |
| COc1ccccc1CN1[C@H](CO)[C@H](c2ccccc2)C12CN(C(=O)c1ccccn1)C2 | -3.88% (inactive) |
| COCC(=O)N(C)C[C@H]1Oc2cc(C#CC3CCCC3)ccc2S(=O)(=O)N([C@H](C)CO)C[C@@H]1C | -6.72% (inactive) |
| O=C(Nc1ccccc1)c1nnsc1S(=O)(=O)c1ccc(Cl)cc1 | 48.4% (active) |
| COc1ccccc1C(=O)NC(=S)NC12CC3CC(CC(C3)C1)C2 | 41.4% (active) |
| CNC(=S)N/N=C/c1ccc(OCc2ccccc2)c(Br)c1 | 107% (active) |
| CC1CN(Cc2ccco2)C(=S)N(c2ccccc2)C1=O (stereo not drawn) | 10.7% (inactive) |
| COc1ccc(CN(C)C[C@H]2OCCCC[C@H](C)Oc3ccc(NS(=O)(=O)c4ccc(C)cc4)cc3C(=O)N([C@@H](C)CO)C[C@H]2C)cc1 | -29.4% (inactive) |
| Clc1ccc(Cl)c(Oc2ccc(Oc3nc(Cl)ccc3Cl)cc2)n1 | 43.2% (active) |
| C[C@@H]1CN([C@@H](C)CO)S(=O)(=O)c2ccc(Br)cc2O[C@@H]1CN(C)C(=O)CN(C)C | 21.4% (inactive) |
| Cc1ccccc1NC(=O)COc1cccc2c1CCNC2=O | 23.1% (inactive) |
| Cc1noc(C)c1NC(=O)Nc1ccc2c(c1)CC(=O)N([C@@H](C)CO)C[C@H](C)[C@@H](CN(C)C(=O)Nc1ccc3c(c1)OCO3)O2 | 5.38% (inactive) |
| O=c1[nH]c2ccccc2n1C1CCN(CCOc2ccccc2)CC1 | -4.23% (inactive) |

Reference: PubChem BioAssay AID743287 (Broad Institute, 2014)
